Results: PubChem BioAssay AID1069 (NMMLSC, 2008)
Active and inactive are the calls of the source.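 The calls were made as follows: active = high combined rank on largest and smallest cell-count-weighted shift across three tests, rank score above 45, floors 50 and 25 (some results past the limit were not filed as active); inactive = the rest.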

Experiment: LNCaP granularity increase inducers, single-point recheck – cell-based, side scatter shift, flow cytometry, confirmation (AID 1069);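 also: LNCaP human prostate cancer cells in low-serum medium with charcoal-stripped FBS; percent of cells with raised granularity gated so DMSO controls show 10%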
Conditions: LNCaP differentiation, 4 d, stronger effect = higher value

SMILES | side scatter shift (at 100 µM) | side scatter shift (side scatter shift, at 10 µM) [%]
CCCc1ccc(Oc2cn[nH]c2-c2ccc(O)c(C)c2O)cc1 | 40% (inactive) | 4.85
Cc1ccc(-c2noc(CCC(=O)NCCCN3CCN(c4ccc(F)cc4)CC3)n2)cc1 | 0% (inactive) | 17.4
CCOC(=O)N1CCC(NC(=O)c2cc3c(-c4ccccc4F)nn(C)c3s2)CC1 | 3.3% (inactive) | 3.9
COc1ccc(N2CCN(CCCNC(=O)CN3CCN(Cc4ccccc4C)C3=O)CC2)cc1 | 15.8% (inactive) | 16.6
Cc1ccc(Cn2c(C(=O)NCCCN3CCOCC3)cc3sccc32)cc1 | 20.1% (inactive) | 10.8
Cc1cc(=O)n2nc(N3CCCC(C(=O)NCCCN4CCc5ccccc5C4)C3)sc2n1 (stereo unspecified) | 17.4% (inactive) | 9.3
CCOC(=O)c1ccccc1NC(=O)Cn1c(-c2nonc2N)nc2ccccc21 | 30.6% (active) | 27.1
CCc1ncc(C(O)c2cccc(OC)c2OC)n1C (stereo unspecified) | 1.4% (inactive) | 5.25
O=C(NCCCN1CCN(c2cccc(Cl)c2)CC1)c1cccc(N2CCCC2=O)c1 | 50.5% (active) | 7.7
COC(=O)c1cc(-c2ccccc2)sc1NC(=O)c1cc(C)on1 | 70% (inactive) | 13.2
CCc1ccc(-c2nc(CN3CCC(C(=O)N4CCN(c5ccccc5)CC4)CC3)c(C)o2)cc1 | 44.4% (inactive) | 19.8
CCOC(=O)c1sc2ncnc(N3CCN(c4ccc(OC)cc4)CC3)c2c1C | 25% (inactive) | 9.55
CCOC(=O)N1CCN(C(=O)C2CCCN(Cc3nc(-c4ccc(Cl)cc4)oc3C)C2)CC1 (stereo unspecified) | 20% (inactive) | 4.15
